# The list is not random: actives were taken first. Their share in the collection is about 1.1%.
# PfHsp40 rescue: rescue of PfHsp40-mediated yeast toxicity; S. cerevisiae expressing PfHsp40, growth rescue, ATP luminescence; AID 504582; growth rescue, % at 12.5 µM; 340,000 compounds, 0.68% hits; in the data active = growth rescue above about 28%, passing the limit was not always enough;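 also: yeast W303a lacking pdr1 and pdr3 grown in galactose medium; growth measured after three days at 30 °C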
# Y pestis TopoI: inhibitors of Yersinia pestis topoisomerase I. Y. pestis Topo-I cleavage product accumulation, plate reader. activity, % at 10 µM. 360,000 compounds, 0.064% hits; in the data active = activity above about 50%, passing the limit was not always enough
# Mtb BioA inh: blocks M. tuberculosis BioA enzyme activity. purified M. tuberculosis BioA enzyme, plate reader. inhibition, % at 9.99 µM. 360,000 compounds, 0.096% hits; in the data active = inhibition above about 40%
# BJeLR viability: kills HRASV12-expressing BJeLR cells | BJeLR (HRASV12) viability, CellTiter-Glo ATP luminescence, 48 h | inhibition, % (no concentration beside the values) | 300,000 compounds, 0.17% hits | AID 1554; in the data active = inhibition above about 50%
# SARS 3CLpro inh: SARS-CoV 3CLpro protease inhibition; recombinant SARS-CoV 3CLpro, quenched FRET peptide cleavage; 290,000 compounds, 0.14% hits; P0C6X7; inhibition, % at 6 µM; in the data active = inhibition above about 12%
# MazEF act: increases E. coli MazEF RNase cleavage of RNA | P0AE70 | FAM/BHQ RNA-DNA oligo cleavage fluorescence, 5 h | activation, % at 20 µM | 350,000 compounds, 0.32% hits | AID 504720; in the data active = activation above about 50%
# Target sequence (P0AE70 whole entry, looked up): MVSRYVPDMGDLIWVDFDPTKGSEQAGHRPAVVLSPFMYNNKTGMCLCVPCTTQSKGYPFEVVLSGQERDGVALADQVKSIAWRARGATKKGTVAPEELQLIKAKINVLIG
# A number is an active result; n = inactive; u = inconclusive; x = not tested or not shown.
SMILES,PfHsp40 rescue,Y pestis TopoI,Mtb BioA inh,BJeLR viability,SARS 3CLpro inh,MazEF act
CCOC(=O)Nc1nc(C)c(C(=O)c2ccc(Cl)cc2)s1,n,n,n,n,n,86
Cc1nc2ccc(C(=O)OCc3ccccc3Br)cc2nc1C,n,n,n,n,n,60
O/N=C(\c1ccc(Cl)cc1)c1cc2ccccc2o1,641,n,n,n,n,n
CN1CCN(C(c2ccccn2)c2cc(Cl)c3cccnc3c2O)CC1 (stereo not drawn),400.7,n,x,n,n,n
O=C(Cc1cccs1)Nc1cccc(-c2nc3cc4ccccc4cc3[nH]2)c1,77,n,x,n,n,56
C=CCn1c(CCNC(=O)c2cccs2)nnc1SCC(=O)c1ccc(Cl)cc1,n,n,n,n,n,n
COCCNC(=O)C[C@H]1CC[C@@H]2[C@H](COC[C@@H](O)CN2Cc2cccc(-c3ccncc3)c2)O1,x,x,n,x,x,x
COc1ccc(N(C)S(=O)(=O)c2ccc(Cl)c(C(=O)NNC(=O)c3ccccc3O)c2)cc1,248,n,n,x,x,n
Cc1nc2ccccc2c(=O)n1/N=C/c1ccc([N+](=O)[O-])o1,x,x,x,n,n,x
Cc1cccc(NC(=S)NC2CCCCC2)n1,n,n,n,n,n,n
O=C(NCc1ccncc1)c1ccccc1Nc1ccc(SC(F)F)cc1,474,n,n,n,n,n
O=S(=O)(c1cccc(-c2nnc(SCc3nc4ccccc4s3)o2)c1)N1CCOCC1,46,n,n,n,n,n
Cc1ccc(S(=O)(=O)Nc2ccc3c(c2)C(=O)N([C@H](C)CO)C[C@H](C)[C@H](CN(C)C(=O)NC2CCCCC2)OCCCC[C@H](C)O3)cc1,x,x,n,x,x,x
[O-][n+]1cccc2c(Br)cc(Br)c(O)c21,310,n,n,n,n,n
O=C(NNC(=O)c1cccc2ccccc12)c1ccc(-c2ccccc2)cc1,n,n,x,n,n,n
C[C@@H]1CN([C@H](C)CO)C(=O)c2ccccc2-c2ccccc2CO[C@H]1CN(C)C(=O)CCN(C)C,x,x,n,x,x,x
OC[C@H]1Nc2ccc(C#Cc3ccccc3)cc2[C@@H]2[C@H]1CCN2Cc1nccs1,x,x,n,x,x,x
CC(C)NC(=O)Nc1ccc2c(c1)C(=O)N([C@@H](C)CO)C[C@H](C)[C@H](CN(C)C)O2,x,x,n,x,x,x
COCC(=O)N1C[C@H](C)[C@H](OC)CN(C)C(=O)c2cc(NC(=O)NC(C)C)ccc2OC[C@H]1C,x,x,n,x,x,x
CC(=O)NC1=NN(C(C)=O)C(c2ccccc2)S1 (stereo not drawn),n,n,x,n,n,n
CCCCc1c(C)c(C#N)c2nc3ccccc3n2c1Cl,x,x,x,128,n,x
Cc1nnc(SCC(=O)NC(=O)NC(C)(C)C)n1N,52,n,x,n,n,n
CCOC(=O)CSc1nc2ccccc2c(=O)n1CC1CCCC1,n,58,n,n,n,n
COc1ccc(CNC(=O)[C@]2(C)CCC[C@@]3(C)C4CC[C@@]5(C)C[C@]4(CCC32)CC5=O)cc1 (stereo partly drawn),162,u,n,x,x,n
CCCc1ccc(Oc2cn[nH]c2-c2ccc(O)c(C)c2O)cc1,83,n,n,n,n,n
SMILES,PfHsp40 rescue,Y pestis TopoI,Mtb BioA inh,BJeLR viability,SARS 3CLpro inh,MazEF act
CCC1=Nc2ccc(Br)cc2C(c2ccccc2)N1CC(=O)OC (stereo not drawn),n,n,n,n,n,n
C[C@@H]1CCCCO[C@@H](CN(C)Cc2ccc(C(=O)O)cc2)[C@H](C)CN([C@H](C)CO)C(=O)c2cc(NC(=O)CCC(F)(F)F)ccc2O1,x,x,n,x,x,x
O=C(C[C@H]1C[C@@H]2c3cc(NC(=O)NC4CCCCC4)ccc3O[C@@H]2[C@H](CO)O1)NCc1ccccc1,x,x,n,x,x,x
CCCNc1nc(-c2cc(C(=O)Nc3ccccc3)on2)cc(C(C)C)n1,365,n,n,n,x,n
Cc1nn(CCC#N)c2nc(-c3ccccc3)cc(C(F)(F)F)c12,n,n,n,n,n,n
CC(=O)c1sc2nsc(SCCN3CCOCC3)c2c1N,x,n,n,n,n,n
C[C@@H]1CN([C@H](C)CO)C(=O)c2cc(C3=CCCC3)cnc2O[C@H]1CN(C)Cc1cccnc1,x,x,n,x,x,x
NS(=O)(=O)c1ccc(CCNC(=O)CSc2ccc(Cl)cc2Cl)cc1,n,n,x,n,n,63.0
O=[N+]([O-])c1cc(Br)cc(/C=N/n2cnnc2)c1O,204,n,x,n,n,n
COc1cc2c3nnc(-c4ccc(F)cc4)c-3cn(Cc3cccc(C)c3)c2cc1OC,n,n,n,n,n,250
Cc1csc(-c2cnn(-c3ccccc3)c2NC(=O)c2ccc(C(F)(F)F)cc2)n1,46,n,x,n,n,n
Clc1ccc(/C=N/NC2=Nc3cccc4cccc2c34)cc1,n,n,x,n,n,n
COc1ccccc1-c1cn[nH]c1-c1ccc(OCc2ccccc2)cc1O,214,n,x,n,n,n
C[C@H](CO)N1C[C@H](C)[C@H](CN(C)C(=O)C2CCCCC2)Oc2cc(C3=CCCC3)ccc2S1(=O)=O,x,x,n,x,x,x
O=[N+]([O-])c1cc(Cl)cc(/C=N/n2cnnc2)c1O,n,n,x,n,n,n
COc1cc2c3nnc(-c4ccc(F)cc4)c-3cn(Cc3cccc(F)c3)c2cc1OC,n,n,x,x,n,212
CC(C)(C)OC(=O)N1CC=C2C(C#N)=C(N)C(C#N)(C#N)[C@H](c3cccnc3)[C@H]2C1,n,n,n,n,n,125
Nc1c(C(=O)c2ccccc2)sc2nsc(SCCN3CCOCC3)c12,x,n,n,n,n,127
CCn1c(O)c(/C=C/C=C/C=Nc2ccccc2)sc1=S,n,n,x,n,n,n
CCC(C(=O)Nc1cccc(C(F)(F)F)c1)c1ccccc1 (stereo not drawn),n,n,n,n,13,n
CSc1ccccc1NC(=O)COC(=O)c1ccccc1Cc1ccccc1,n,61.9,x,n,n,n
CC(C)C(=O)Nc1cccc(C(=O)Nc2ccc(S(=O)(=O)N3CCOCC3)cc2)c1,n,n,n,n,n,160
C/C(=N/NC(=O)c1cc(-c2cccc([N+](=O)[O-])c2)n[nH]1)c1ccc(Cl)cc1,n,n,n,n,n,56
C/C=C/c1cnc2c(c1)C(=O)N([C@H](C)CO)C[C@@H](C)[C@@H](CN(C)C(=O)Nc1ccc(F)cc1)O2,x,x,n,x,x,x
Cc1ccc(C)c(Sc2ccc(NC(=O)CCN3C(=O)NC4(CCCC4)C3=O)cc2)c1,31,n,n,x,x,n
SMILES,PfHsp40 rescue,Y pestis TopoI,Mtb BioA inh,BJeLR viability,SARS 3CLpro inh,MazEF act
Cc1cc(C)nc(NC(=O)CSc2nc3cc(Cl)ccc3s2)n1,66,n,n,n,n,n
CC(CN1c2ccccc2Sc2ccccc21)N(C)C (stereo not drawn),n,n,n,n,n,n
CCN(CC)S(=O)(=O)c1ccc(-c2nnc(SCc3nnc(-c4ccc(C)cc4)o3)n2CC)cc1,45,n,n,n,n,n
Cc1ccc(Nc2cnn(C34CC5CC(CC(CC(=O)O)(C5)C3)C4)c(=O)c2Cl)cc1,n,n,n,n,12.2,n
C[C@@H]1CN([C@H](C)CO)C(=O)c2cccc(NC(=O)C3CCCCC3)c2O[C@H]1CN(C)S(=O)(=O)c1ccccc1,x,x,n,x,x,x
Cc1nn(CCC(N)=S)c2nc(-c3cccs3)cc(C(F)(F)F)c12,223,n,x,n,n,n
Cc1ccc(C(c2cc(Cl)c3cccnc3c2O)N2CCN(C)CC2)cc1 (stereo not drawn),61.4,n,n,n,n,n

# Screening results deposited in PubChem BioAssay by several laboratories.
